Assay results from the supplement of paper PMC3334620.
In all, about 33,000 sequences were measured (“E-score (-0.5 to 0.5)”: median about -0.032, highest 2% from about 0.36 on). Shown is part of a subset that was picked to be rich in the highest values.

What follows are sequences tested against T1, Sko1 (UniProt Q02100) (assay: PBM E-score (8-mer binding enrichment) (E-score (-0.5 to 0.5)); higher = stronger / more preferred TF binding). Conditions: protein concentration: 200 nM; construct: GST-full length.
T1 sequence: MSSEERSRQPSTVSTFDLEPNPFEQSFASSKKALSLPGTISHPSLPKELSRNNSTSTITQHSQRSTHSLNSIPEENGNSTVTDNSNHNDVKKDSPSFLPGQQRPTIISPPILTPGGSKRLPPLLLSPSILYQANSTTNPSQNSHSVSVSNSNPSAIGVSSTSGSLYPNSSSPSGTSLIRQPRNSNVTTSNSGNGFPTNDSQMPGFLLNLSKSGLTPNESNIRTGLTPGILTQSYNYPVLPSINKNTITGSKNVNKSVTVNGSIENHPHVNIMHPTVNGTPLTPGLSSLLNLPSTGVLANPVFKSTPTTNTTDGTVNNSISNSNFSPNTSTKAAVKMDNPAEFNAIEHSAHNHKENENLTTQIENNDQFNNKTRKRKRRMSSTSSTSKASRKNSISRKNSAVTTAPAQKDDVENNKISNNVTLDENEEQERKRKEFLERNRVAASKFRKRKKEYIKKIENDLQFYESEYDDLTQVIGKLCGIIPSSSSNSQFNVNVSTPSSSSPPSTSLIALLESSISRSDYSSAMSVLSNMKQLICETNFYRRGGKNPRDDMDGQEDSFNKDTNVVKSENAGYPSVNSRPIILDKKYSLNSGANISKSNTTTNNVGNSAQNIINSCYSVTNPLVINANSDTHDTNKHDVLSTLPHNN
Procedure, shortened: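 E-scores (a modified Wilcoxon-Mann-Whitney statistic) were assigned by the Universal PBM Analysis Suite to every ungapped eight-base word pooled with its reverse complement. The input came from universal all-10-mer Agilent arrays made double-stranded by primer extension and probed with GST-tagged yeast transcription factors at about 100-200 nM. Fluorescent anti-GST detected bound protein, and masliner normalised the scans.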

| Sequence | PBM E-score |
| --- | --- |
| CATTTACC | 0.129 |
| AGGTAGGG | -0.137 |
| ATCGTCAG | 0.263 |
| TGACGACA | 0.467 |
| ATTGCCAC | -0.11 |
| AACGTACA | 0.303 |
| ATTTATAG | 0.158 |
| CGTCATCA | 0.489 |
| AACGTTTA | 0.31 |
| AATACGTC | 0.464 |
| TCGGCTCA | -0.111 |
| CCGTGCGC | -0.067 |
| GAAGTTGC | -0.0684 |
| CCTACCGA | -0.168 |
| ACACCACG | 0.063 |
| CCGCCATC | -0.29 |
| ACACGTCA | 0.489 |
| ATAACGGA | 0.0991 |
| AGACGTGG | 0.203 |
| CGCTAGCG | -0.26 |
| CAAAAATC | 0.131 |
| ATGTACGA | 0.143 |

| Sequence | PBM E-score |
| --- | --- |
| ACGTAAAC | 0.459 |
| ACCAGAGT | -0.256 |
| GGTCAGAA | -0.206 |
| GAGATGAC | 0.254 |
| TATCGTCA | 0.42 |
| GATAGAGA | -0.084 |
| CACGTACG | 0.406 |
| GCAGCGGA | -0.11 |
| TATCGTGA | 0.168 |
| GCGCGTCA | 0.424 |
| GGTAACAC | 0.0477 |
| CGTCGAAA | 0.247 |
| GTGCGTCA | 0.456 |
| CCGTACCG | -0.208 |
| AATTACGC | 0.44 |
| CACGTGTC | 0.357 |
| CATCGTCA | 0.395 |
| CGTCAACA | 0.323 |
| ATCGTCCC | -0.0614 |
| AACCCGTG | -0.216 |
| GGACGTAA | 0.426 |
| TAAACGGA | -0.0437 |

| Sequence | PBM E-score |
| --- | --- |
| AGGTAGAT | -0.0309 |
| GATTACAC | 0.0868 |
| GTCGTCAC | 0.41 |
| CGTGACGC | 0.422 |
| CCGTACAG | -0.22 |
| CTCCCCAC | -0.00257 |
| CTACGTGC | 0.354 |
| AGTGGGGA | -0.201 |
| CGCGTAAA | 0.311 |
| CATGGTAG | -0.193 |
| GTAGGGGA | -0.186 |
| GGGTTGCA | -0.00077 |
| CGCTTGCA | -0.102 |
| AGTACGAC | 0.157 |
| GATCGTAA | 0.281 |
| ATAATAGG | 0.114 |
| ATTTCGTA | 0.372 |
| ACGTGGAA | 0.311 |
| CCACCGAA | -0.00284 |
| AAATTCTG | 0.052 |
| GCGTGATA | 0.145 |
| AAACGTGT | 0.288 |

| Sequence | PBM E-score |
| --- | --- |
| CTAATTTA | 0.261 |
| AAGCGTCA | 0.353 |
| TCGTCAGA | 0.307 |
| CGTAGAGC | 0.116 |
| ATTTCTTG | 0.164 |
| ATGCGTAG | 0.3 |
| AAGTAACT | 0.153 |
| GCGACGGA | -0.237 |
| CAAACGTG | 0.272 |
| CGGACGCA | -0.121 |
| CGTCACAA | 0.388 |
| ATCAGGTG | -0.0909 |
| ACCGTAAA | 0.206 |
| AAACCTAG | -0.0586 |
| GAAACGTC | 0.385 |
| ACAACGTG | 0.218 |
| ACACGAGT | -0.0245 |
| ACGCGGCT | 0.124 |
| ATGTACAT | 0.32 |
| CTGTCATA | 0.141 |
| ATATTTCG | 0.235 |
| AATGACAG | 0.0139 |

| Sequence | PBM E-score |
| --- | --- |
| AGCTGACG | 0.347 |
| CGTGATGA | 0.36 |
| AGTTACGC | 0.317 |
| ACGTACCT | 0.377 |
| AAGTTCCA | -0.0591 |
| GAACGTAC | 0.254 |
| CTGGTCTC | -0.342 |
| ACGCGTGA | 0.32 |
| AGCTGATC | -0.0352 |
| GGTGACCA | -0.137 |
| ACTCTCTG | -0.135 |
| GGCGTTAA | -0.0249 |
| CGTAGCAC | 0.295 |
| AAACAATC | 0.0366 |
| CACCACCG | -0.248 |
| AGGTGCTA | -0.0841 |
| CAAGTCGC | -0.173 |
| ACGTCACT | 0.489 |
| CGATGACA | 0.283 |
| CGCGGTTA | -0.0722 |
| ACTATGAC | 0.342 |
